Reference: PubChem BioAssay AID493034 (The Scripps Research Institute Molecular Screening Center, 2011)
In all, about 2,400 compounds went through this assay and about 2,200 (92%) were called active. The set was probably picked from earlier hits. The list shows a part of the results. Values without a mark were called inactive.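 The calls were made as follows: active = mean inhibition over triplicate runs exceeds the cutoff derived for the earlier primary screen (cut at about 25% in these data); inactive = the rest.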

molecular target: Platelet-activating factor acetylhydrolase IB subunit alpha2 (Homo sapiens) (UniProt P68402); assay: PAFAH1B2 inhibitors, confirmation, biochemical, fluorescence polarization, FP-rhodamine probe, triplicate (AID 493034); settings: recombinant PAFAH1B2, FP-rhodamine probe fluorescence polarization; at 3.39 µM; hits give high values;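 also: 0% = enzyme with DMSO and 100% = wells lacking PAFAH1B2 protein; inhibitors lower polarization by leaving the probe unbound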
Sequence (P68402 whole entry, looked up): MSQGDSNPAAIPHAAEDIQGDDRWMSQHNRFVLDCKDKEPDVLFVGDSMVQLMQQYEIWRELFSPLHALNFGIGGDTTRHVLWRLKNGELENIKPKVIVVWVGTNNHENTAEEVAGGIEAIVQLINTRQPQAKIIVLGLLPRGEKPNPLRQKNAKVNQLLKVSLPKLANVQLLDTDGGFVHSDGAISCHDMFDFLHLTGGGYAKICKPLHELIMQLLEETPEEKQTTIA

Structure (SMILES) | inhibition
CCN1C(=O)N/C(=C/c2cc(C)n(Cc3ccccc3)c2C)C1=O | 77.5% (active)
O=C(NNC(=O)C1CCN(S(=O)(=O)c2ccc(Cl)cc2)CC1)c1ccccc1 | 24%
O=C(O)CC/C(=C\c1ccc(N2CCCC2)c([N+](=O)[O-])c1)c1nc2ccccc2s1 | 84.2% (active)
O=C(CCNS(=O)(=O)c1ccccc1)NCCCSc1ccccc1 | 22.4%
COc1cc(Cl)cc(C(c2c(C(=O)O)[nH]c3ccccc23)c2c(C(=O)O)[nH]c3ccccc23)c1O | 71% (active)
Cc1ccc(S(=O)(=O)Nc2cc(C)c(O)c(S(=O)(=O)c3ccc(C)cc3)c2)cc1 | 28.9% (active)
Cc1ccc(O)c(N=Cc2cc(Cc3ccccc3)cc([N+](=O)[O-])c2O)c1 | 20.2%
O=C1NC(c2cccs2)C(C(=O)c2ccccc2)C(O)(C(F)(F)F)N1 (stereo unspecified) | 11.5%
CCOC(=O)c1sc(N(Cc2ccccc2)C(=O)COC(=O)c2ccccc2O)nc1C | 1.5%
O=C(CSc1ccccc1)NC(=O)NCc1ccccc1 | 21.7%
CC(Oc1ccc2c(-c3ccccc3)cc(=O)oc2c1)C(=O)N[C@H](Cc1c[nH]c2ccccc12)C(=O)O (stereo partly specified) | 64.3% (active)
CCN(Cc1ccccc1)c1ccc(/C=N/NS(=O)(=O)c2cccc([N+](=O)[O-])c2)cc1 | 63.5% (active)
Cc1nn(-c2ccccc2)c2c1CC(=O)Nc1ccccc1-2 | 23.1%
CCC(C)CCCCCCCCCCC(=O)O (stereo unspecified) | 16.6%
C=CCNC(=O)C1CCN(S(=O)(=O)c2ccc(Br)cc2)CC1 | 23.8%
O=S(=O)(Oc1ccccc1N1CCCCC1)c1ccccc1 | 14.5%
O=C(N/N=C/c1cc([N+](=O)[O-])ccc1O)NC12CC3CC(CC(C3)C1)C2 | 79.6% (active)
O=C(O)c1cc(NC(=S)NC(=O)C(c2ccccc2)c2ccccc2)ccc1Cl | 20.9%
Cc1ccc(CNC(=O)Nc2ccc(Cl)cc2)cc1 | 1.92%
O=C(O)c1[nH]c2ccccc2c1C(c1cc(Cl)cc([N+](=O)[O-])c1O)c1c(C(=O)O)[nH]c2ccccc12 | 43.8% (active)
Cc1ccc(CN=C2NC(=O)C(CC(=O)NCCc3ccccc3)S2)cc1 (stereo unspecified) | 51.6% (active)
O=C(O)CN1C(=O)/C(=C\c2cccc(OCc3ccc(Cl)cc3)c2)SC1=S | 68.2% (active)

Structure (SMILES) | inhibition
O=C(Cc1ccc(Br)cc1)c1ccc(O)cc1O | 70.8% (active)
CC(=O)N1CCOc2ccc(S(=O)(=O)NCc3ccc(C)cc3)cc21 | 23.4%
N=c1c(S(=O)(=O)c2ccc(Cl)cc2)cc2c(=O)n3ccccc3nc2n1CCN1CCOCC1 | 22.3%
CC1CCC2C(C1)c1sc(=O)[nH]c1SC2(C)C (stereo unspecified) | 55.2% (active)
S=C(NCCc1ccc(Cl)cc1)NC1CCCCC1 | 22.8%
O=C(O)COc1ccccc1-c1nc(-c2ccccc2)c(-c2ccccc2)[nH]1 | 24%
CCCCc1cc(=O)oc2cc(C)cc(OCC(=O)NC(Cc3ccc(Cl)cc3)C(=O)O)c12 (stereo unspecified) | 22.2%
CC(C)(C)[C@H]1COC(=O)[C@@H](Cc2ccc(F)cc2)CC/C=C/C[C@@H](CC(=O)N[C@H](CO)Cc2ccccc2)C(=O)N1 | 26.6% (active)
Cc1cc(NC(=S)N(Cc2ccc(Br)cc2)Cc2ccc(C(=O)O)cc2)ccc1Cl | 1.23%
O=C(CN1CCN(S(=O)(=O)c2ccc(Cl)cc2)CC1)c1ccc(O)c(O)c1 | 33.2% (active)
COc1ccc(NC(=O)N(C)C[C@H]2Oc3c(NC(=O)Nc4ccc(C(F)(F)F)cc4)cccc3C(=O)N([C@H](C)CO)C[C@@H]2C)cc1 | 28.7% (active)
Nc1ccc(CSc2ccc(Cl)cc2)cc1 | 21.7%
O=C1OC[C@@H]2CCCN2C(=O)[C@H](CC(=O)N(CCO)Cc2ccccc2)C/C=C\C[C@H]1Cc1ccc(F)cc1 | 33.2% (active)
COc1ccc(/C=C\C(=O)CC(O)(c2ccccc2)C(F)(F)F)cc1 (stereo unspecified) | 21.6%
Cc1ccc(S(=O)(=O)Oc2ccc(/C=C3/C(=N)N4C(=NC3=O)SN=C4S(C)(=O)=O)cc2)cc1 | 50% (active)
C[C@H](CO)N1C[C@H](C)[C@@H](CN(C)C(=O)Nc2ccc(C(F)(F)F)cc2)Oc2c(NC(=O)Nc3ccccc3)cccc2C1=O | 42.3% (active)
C[C@@H]1COC(=O)[C@H](Cc2ccc(F)cc2)C/C=C\C[C@@H](CC(=O)NCCO)C(=O)N1 | 22.3%
O=C(CCN1C(=O)/C(=C/c2ccccc2)SC1=S)N[C@@H](CO)Cc1ccccc1 | 66.8% (active)
O=C(O)CCN1C(=O)C2C3CC(C2C1=O)C1C(c2ccccc2)c2sc(=O)[nH]c2SC31 (stereo unspecified) | 79.6% (active)
C[C@H](CO)N1C[C@H](C)[C@@H](CN(C)C(=O)Nc2ccc(C(F)(F)F)cc2)Oc2c(NC(=O)Nc3ccc(C(F)(F)F)cc3)cccc2C1=O | 62.5% (active)
O=[N+]([O-])c1ccc(O)c(/C=N/Nc2nc3ccccc3[nH]2)c1 | 28.4% (active)
O=c1[nH]c2c(s1)C(c1ccccc1)C1C3CCC(C3)C1S2 (stereo unspecified) | 36.8% (active)

Structure (SMILES) | inhibition
C[C@H](CO)N1C[C@H](C)[C@@H](CN(C)C(=O)Nc2ccc(C(F)(F)F)cc2)Oc2c(NC(=O)Nc3ccc4c(c3)OCO4)cccc2C1=O | 44.2% (active)
Cc1c(NC(=O)CCSc2ccc(Cl)cc2)c(=O)n(-c2ccccc2)n1C | 24%
COc1cc(/C=C2\SC(=S)N(CCCCC(=O)O)C2=O)ccc1OS(=O)(=O)c1ccc(C)cc1 | 30.5% (active)
C[C@@H]1CN([C@H](C)CO)C(=O)c2cccc(NC(=O)Nc3ccc(F)cc3)c2O[C@H]1CN(C)C(=O)Nc1ccc(C(F)(F)F)cc1 | 39.6% (active)
CC(/C=C1\SC(=S)N(NS(=O)(=O)c2ccccc2)C1=O)=C\c1ccccc1 | 39.6% (active)
O=C(COC(=O)C1(c2ccc(F)cc2)CCCC1)N1CCN(C(=O)c2ccco2)CC1 | 20.3%
CCC(=O)Nc1cc(C)c(NC(=O)C23CC4CC(CC(C4)C2)C3)cn1 | 22.1%
Cc1cc(-c2ccccc2)c2ccc(NC(=O)C(C)(C)C)nc2n1 | 23.8%
C/C(=N\O)C1/C(=N/O)CC2C1C2(C)C (stereo unspecified) | 31.7% (active)
Cc1ccc(S(=O)(=O)N2[C@@H](c3ccc(C(C)(C)C)cc3)C(C(=O)O)=CC[C@H]2c2cccc(Cl)c2)cc1 | 70.5% (active)
CC1CCCC(NC(=O)c2cccc(S(=O)(=O)NCc3ccccc3)c2)C1C (stereo unspecified) | 18.3%
O=C(O)CNC(=O)C12CC3CC(CC(Cl)(C3)C1)C2 | 22.2%
CCOC(=O)c1sc(NC(=O)CN(CC(C)C)CC(C)C)c(C(=O)OCC)c1C | 6.46%
NNC(=S)NC1CCCCCCCCCCC1 | 47.2% (active)
O=C(CNC(=O)c1cccc(Br)c1)N/N=C/c1cc(Br)cc(Br)c1O | 33.1% (active)
O=C(Cc1ccc(Br)cc1)Nc1ncc([N+](=O)[O-])s1 | 28.4% (active)
CC1CCN(S(=O)(=O)c2cccc(C(=O)N(C)C3CCS(=O)(=O)C3)c2)CC1 (stereo unspecified) | 23.7%
CN(C(=O)COC(=O)c1ccc(Cl)c(S(=O)(=O)NCc2ccccc2)c1)C1CCS(=O)(=O)C1 (stereo unspecified) | 19.1%
O=C(NNC(=S)NC(=O)C12CC3CC(CC(C3)C1)C2)c1ccncc1 | 38.2% (active)
O=C(CCc1ccc(O)cc1)c1c(O)cc(O)cc1O | 22.2%
CN(Cc1ccccc1)C(=O)CN1CCN(S(=O)(=O)c2ccc(Cl)c(Cl)c2)CC1 | 22.8%
CC(Oc1ccc2c(-c3ccccc3)cc(=O)oc2c1)C(=O)NC(Cc1c[nH]c2ccc(O)cc12)C(=O)O (stereo unspecified) | 55.9% (active)

Structure (SMILES) | inhibition
Cc1nc(-c2cccc(S(=O)(=O)N3CCC(C)CC3)c2)cs1 | 23.7%
COc1cc(/C=N/NC(=O)c2cc(C34CC5CC(CC(C5)C3)C4)[nH]n2)ccc1O | 24.7% (active)
CC(NC(=O)COC(=O)C12CC3CC(CC(Br)(C3)C1)C2)c1ccccc1 (stereo unspecified) | 31% (active)
CC(C)C1Nc2ccc(S(N)(=O)=O)cc2C2C=CCC21 (stereo unspecified) | 23%
O=C(O)c1ccn2c(C(=O)c3ccccc3)c(-c3ccccc3)cc2c1 | 27.1% (active)
COC(=O)c1c(NC(=O)C2C3CCC(O3)C2C(=O)O)sc2c1CCCCCC2 (stereo unspecified) | 39.5% (active)
O=C(O)c1[nH]c2ccccc2c1C(c1cccc(O)c1)c1c(C(=O)O)[nH]c2ccccc12 | 80.5% (active)
CCc1ccc(-c2cc(C(=O)Nn3cnnc3)c3ccccc3n2)cc1 | 30.2% (active)
Cc1nc(N)nc(N)c1/C=C/C(C)(C)c1ccc(Cl)cc1 | 66.2% (active)
O=C(CCl)N(c1ccccc1)C1CCCCC1 | 29.2% (active)
Cc1ccc(OCCC(=O)OCC(=O)NC2CCCC(C)C2C)cc1 (stereo unspecified) | 21.5%
O=C(O)c1ccc(NS(=O)(=O)c2ccc(Cl)c(Cl)c2)cc1O | 20.1%
CCn1cnc2cc(NCc3ccc(Cl)cc3)ccc21 | 20.5%
CC(=O)NC(Cc1c[nH]c2ccccc12)C(=O)OCC(=O)N1CCN(S(=O)(=O)c2ccc(Cl)cc2)CC1 (stereo unspecified) | 84.9% (active)
O=S(=O)(NC(=NCCc1ccc(Cl)cc1)c1ccccc1Cl)c1cccs1 | 110% (active)
O=C(NCc1ccc(Cl)cc1)C(=O)NCC1OCCN1S(=O)(=O)c1cc(F)ccc1F (stereo unspecified) | 20.3%
CC(NC(=O)CN(C)S(=O)(=O)c1cccc2nsnc12)c1ccccc1 (stereo unspecified) | 22.2%
O=C(O)c1[nH]c2ccc(Cl)cc2c1CCN1C(=O)c2ccccc2C1=O | 79.2% (active)
CC(=O)C[C@@H](O)CC(=O)[C@H]1OC(=O)CCCCCCCCc2ccccc21 | 43.6% (active)
Cc1ccc(SCc2cn3c(C)csc3n2)cc1 | 59.7% (active)
